Hits are enriched below; roughly 0.35% of the tested compounds scored in any of these assays.
PvdQ inh: P. aeruginosa PvdQ acylase inhibition; purified PvdQ acylase, fluorescence plate reader; inhibition, % at 10 µM; actives 0.063% (n = 340,000); AID 488965; in the data active = inhibition above about 30%, passing the limit was not always enough; inconclusive = no clear call, values can overlap the other calls;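 note: 0% = vehicle neutral wells and 100% = reference inhibitor wells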
ERp5 block: blocks human ERp5 reductase activity on insulin | ERp5 insulin aggregation, absorbance 650 nm, 90 min | AID 651711 | Q15084 | inhibition, % at 9.99 µM | actives 0.05% (n = 350,000);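 active = mean replicate inhibition above about 25%, with every replicate also reaching it, limit read from the data, passing the limit was not always enough; inconclusive = only one of those two criteria met; inactive = neither criterion met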
ERAP1 inh: inhibitors of human ERAP1 aminopeptidase; AID 652197; actives 0.15% (n = 340,000); Q9NZ08; recombinant ERAP1, Leu-AMC fluorescence, 60 min; inhibition, % at 10.7 µM;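 active = mean replicate inhibition of at least 30%, or all replicates individually reaching that 30% level; inactive = mean below 30% and not every replicate reaching it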;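 note: 0% = neutral control wells and 100% = L-leucinethiol positive control wells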
Rtt109 Vps75: blocks Candida albicans Rtt109/Vps75 acetyltransferase activity. Q5AAJ8. purified Rtt109/Vps75, ThioGlo CoA-SH fluorescence, 4 h. inhibition, % at 34.9 µM. actives 0.16% (n = 330,000). AID 540336;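 active = inhibition of at least 50% in every replicate; inconclusive = best replicate reaches 50% inhibition but some replicates fall short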
PDI turbidity: PDI (human) enzyme inhibition. PDI insulin aggregation turbidity, A650, 90 min. P07237. actives 0.052% (n = 350,000). inhibition, % at 10 µM;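 active = mean inhibition across replicates of 30% or more, whatever share of single replicates reach that level; inconclusive = mean inhibition below 30% while every single replicate reaches 30%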
Target sequence (P07237 whole entry, looked up): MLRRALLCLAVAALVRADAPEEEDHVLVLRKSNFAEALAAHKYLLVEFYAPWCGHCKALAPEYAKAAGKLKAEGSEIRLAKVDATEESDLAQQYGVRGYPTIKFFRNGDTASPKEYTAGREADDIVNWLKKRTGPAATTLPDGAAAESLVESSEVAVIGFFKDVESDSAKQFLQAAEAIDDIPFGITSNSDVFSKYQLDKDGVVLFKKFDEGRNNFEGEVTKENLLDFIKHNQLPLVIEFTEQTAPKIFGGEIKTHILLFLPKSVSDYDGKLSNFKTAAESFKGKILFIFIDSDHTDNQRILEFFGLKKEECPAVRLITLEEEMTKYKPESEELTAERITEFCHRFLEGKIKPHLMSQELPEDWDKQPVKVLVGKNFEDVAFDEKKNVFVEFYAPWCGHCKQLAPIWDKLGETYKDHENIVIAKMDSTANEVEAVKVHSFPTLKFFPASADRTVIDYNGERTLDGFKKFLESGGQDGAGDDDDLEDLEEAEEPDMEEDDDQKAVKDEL
An asterisk follows results filed as active; ? = inconclusive; / = not tested or not shown.

SMILES	PvdQ inh	ERp5 block	ERAP1 inh	Rtt109 Vps75	PDI turbidity
COc1cccc(C(=O)C[n+]2ccccc2/C=N/O)c1	-36.3	/	/	/	-6.1
Cc1ccccc1C(=O)N1CCC(C(=O)N(CC(C)C)c2c(N)n(CC(C)C)c(=O)[nH]c2=O)CC1	-11.6	-3.8	1.3	-0.1	-3.2
O=C(Nc1ccc2c(c1)[C@@H]1C[C@@H](CC(=O)N3CCOCC3)O[C@@H](CO)[C@@H]1O2)C1CCOCC1	/	-2.1	2.5	/	/
O=C(/C=C/Nc1ccc([N+](=O)[O-])cc1Br)c1cccc2ccccc12	6.8	/	/	51.2*	-3.1
N#Cc1ccccc1Cn1cc(C#N)c2ccccc21	25.8	/	/	-3.4	-5.6
NCCNC(=O)c1c(O)c2cccc3c2n(c1=O)CCC3	-1.8	6.4	30.6*	5.3	-1.1
C[C@H](CO)N1C[C@H](C)[C@@H](CN(C)S(=O)(=O)c2ccc([N+](=O)[O-])cc2)OCc2ccccc2-c2ccccc2C1=O	/	2.3	-8.6	/	/
CC(=O)/C(=N/Nc1ccccc1)Sc1nnc(C(O)c2ccccc2)n1-c1ccccc1 (centres undefined)	-6.7	2.2	10.6	56.8*	-5.8
CCN(CC)CCCNc1nc2cc(OC)c(OC)cc2c2nc(-c3cccnc3)nn12	-6.3	/	/	79.1*	5.9
COCC(=O)N1CC(=O)N2[C@H](CO)[C@@H](c3ccc(C#Cc4cccnc4)cc3)[C@@H]2C1	/	2.1	-2.4	/	/
Cc1ccccc1/C=C/C(=O)NCC(=O)N1CCC(N(C)C2CCCCC2C)CC1 (centres undefined)	5.0	2.9	4.0	60.4*	-1.8
COc1ccc2c3c([nH]c2c1)[C@@H](CO)N(Cc1ccccc1)CC31CN(C)C1	/	-6.9	71.0*	/	/
C/C=C/c1ccc2c(c1)O[C@@H](CN(C)S(C)(=O)=O)[C@H](C)CN([C@@H](C)CO)S2(=O)=O	/	68.1*	1.5	/	/
COc1ccc(CNC(=O)C2(c3ccc(Cl)cc3)CC2)cc1	16.7	/	/	55.7*	2.7
CCN1[C@@H]2Cn3c(ccc(-c4cccnc4)c3=O)[C@H]1[C@@H](C(=O)NC1CCCC1)[C@@H]2CO	/	7.9	1.9	/	/
C/C=C/c1ccc2c(c1)O[C@@H](CN(C)S(C)(=O)=O)[C@H](C)CN([C@H](C)CO)S2(=O)=O	/	88.3*	0.4	/	/
O=C1C=CC2(C=C1)O[C@H](Cc1ccccc1)[C@@H](Cc1ccccc1)O2	-12.3	2.8	-0.6	6.5	44.5*
O=C(Nc1nc(-c2nc3ccccc3s2)cs1)c1ccc(S(=O)(=O)N2CCOCC2)cc1	10.5	/	/	62.1*	-0.9
CC(C(=O)OCC(=O)c1ccc([N+](=O)[O-])cc1)N1C(=O)C2C3C=CC(C3)C2C1=O (centres undefined)	-11.5	4.4	3.1	?	3.3
Cc1nn(CC(=O)NCc2cccnc2)c(C)c1[N+](=O)[O-]	7.8	4.1	0.8	68.2*	8.2
C/C=C/c1ccc2c(c1)O[C@H](CN(C)Cc1cncnc1)[C@H](C)CN([C@@H](C)CO)S2(=O)=O	/	28.7*	-1.6	/	/
CC(C)NC(=O)Nc1ccc2c(c1)C(=O)N([C@H](C)CO)C[C@H](C)[C@@H](CN(C)Cc1ccncc1)OCCCC[C@@H](C)O2	/	0.6	3.9	/	/
O=C(NCc1ccc2c(c1)OCO2)c1ccc(CS(=O)Cc2cccc(Cl)c2)o1 (centres undefined)	9.0	5.6	0.1	52.4*	-3.3
CC(=O)Nc1ccc(C(=O)N2CC(=O)NC(=O)C2)cc1	11.2	1.5	/	63.2*	-0.6
COc1ccc(NC(=O)c2ccc(NC(=O)c3ccncc3)cc2)cc1	-4.2	3.9	-1.8	-2.2	0.9
SMILES	PvdQ inh	ERp5 block	ERAP1 inh	Rtt109 Vps75	PDI turbidity
N#C[C@@H]1[C@H](c2ccccc2C2=CCCCC2)[C@@H](CO)N1C(=O)C1CCOCC1	/	5.4	2.9	/	/
CN1C=C/C(=C\c2cc[n+](C)c3ccccc23)c2ccccc21	-10.9	0.3	79.8*	-15.7	-3.0
COc1ccc2sc(C)[n+](C)c2c1	-15.7	8.0	11.2	-3.5	19.0
COc1ccc(S(=O)(=O)/N=C2/C=CC(=O)C(C)=C2C)cc1	-13.1	/	/	0.6	-2.7
CC(Sc1nnc(-c2cccnc2)n1C)C(=O)N1CCOCC1 (centres undefined)	-16.0	2.2	30.5*	-4.1	2.4
COc1ccc(N=C2S/C(=C\c3ccc(N4CCOCC4)o3)C(=O)N2CCc2c[nH]c3ccccc23)cc1	-8.4	/	/	-0.8	19.3
COc1ccc(N=C2S/C(=C\c3ccc(OCC(=O)O)cc3)C(=O)N2CCc2c[nH]c3ccccc23)cc1	-9.6	31.5*	4.9	9.6	-1.1
CCCCCCCn1c2c(c(=N)c3c1CCC3)CCCC2	-11.8	6.0	82.8*	23.6	-4.5
N#Cc1cn(Cc2ccccc2)c2ccccc12	34.9*	/	/	4.5	-0.8
C[N+](C)(C)CCCCCC(=O)/C=N/O	-5.8	0.8	15.4	6.8	9.8
CO[C@H]1CN(C)C(=O)c2cc(NS(=O)(=O)c3ccccc3C)ccc2OC[C@H](C)NC[C@H]1C	/	-0.4	5.6	/	/
C/C=C/c1ccc2c(c1)O[C@H](CN(C)S(C)(=O)=O)[C@@H](C)CN([C@@H](C)CO)S2(=O)=O	/	?	0.5	/	/
O=C1Nc2ccccc2C1Cc1ccccc1 (centres undefined)	-8.0	1.9	4.1	-1.7	8.9
COc1ccc(N2CCN(C(=O)CSc3nnc(-c4cccnc4)n3-c3ccc(F)cc3)CC2)cc1	-5.6	/	/	6.4	4.3
COc1cccc(S(=O)(=O)N2CC3(CN(C(=O)Nc4cccc(F)c4)[C@H](CO)c4[nH]c5cc(OC)ccc5c43)C2)c1	/	68.9*	3.8	/	/
C[C@@H]1CN([C@H](C)CO)C(=O)c2cc(-c3cccc(F)c3)cnc2O[C@@H]1CN(C)C(=O)C1CCCCC1	/	7.6	3.6	/	/
Cc1ncc(CN2CCN(Cc3ccc(F)cc3)C(CCO)C2)s1 (centres undefined)	39.1*	1.1	-3.0	13.9	-1.1
COc1ccc2c3c([nH]c2c1)[C@@H](CO)N(C(=O)CN(C)C)CC31CCN(CC2CCCC2)CC1	/	0.8	1.3	/	/
C[C@H](CO)N1C[C@H](C)[C@H](CN(C)Cc2ccc(C(=O)O)cc2)Oc2c(NC(=O)c3nc4ccccc4s3)cccc2C1=O	/	-14.1	2.0	/	/
O=C(NCc1ccc2c(c1)OCO2)c1ccc(CS(=O)Cc2ccc(Cl)cc2)o1 (centres undefined)	3.3	-15.1	0.2	-5.0	-11.2
CC(C)=CCN1CCN(Cc2cnc(C)s2)CC1CCO (centres undefined)	9.5	-1.7	-1.2	18.4	-3.0

Source: PubChem (Broad Institute)
